# Measurements: PubChem BioAssay AID1851 (National Center for Advancing Translational Sciences (NCATS), 2009)
# About 5,100 (32%) of roughly 16,000 compounds were called active. Another 25% or so got no clear call; they are omitted. The call rests on the fitted dose curve; in most records, active means well fitted curve in the direction sought with a large enough effect; inconclusive means small, poorly fitted or top-dose-only effect, or effect the other way; inactive means no such curve, though single readings can be large or run the other way. Some of the results follow. The source holds several records for some structures; these can differ, active in one and inactive in another.
# Target: Cytochrome P450 3A4 (Homo sapiens) (UniProt P08684)
# Sequence (P08684 whole entry, looked up): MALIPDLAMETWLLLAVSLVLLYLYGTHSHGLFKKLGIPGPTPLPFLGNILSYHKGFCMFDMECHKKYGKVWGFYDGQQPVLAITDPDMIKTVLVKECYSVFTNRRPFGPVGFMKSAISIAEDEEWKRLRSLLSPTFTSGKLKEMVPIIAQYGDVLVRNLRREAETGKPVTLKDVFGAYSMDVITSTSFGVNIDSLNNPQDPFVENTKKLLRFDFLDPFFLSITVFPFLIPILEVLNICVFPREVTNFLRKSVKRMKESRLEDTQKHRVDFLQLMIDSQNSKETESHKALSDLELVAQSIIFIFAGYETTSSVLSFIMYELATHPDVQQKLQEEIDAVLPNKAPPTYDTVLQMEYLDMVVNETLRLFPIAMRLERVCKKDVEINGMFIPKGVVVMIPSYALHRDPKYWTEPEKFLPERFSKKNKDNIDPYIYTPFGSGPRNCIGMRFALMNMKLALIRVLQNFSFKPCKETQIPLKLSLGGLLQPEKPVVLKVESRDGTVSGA
# Test: Cytochrome panel assay with activity outcomes
# Settings: recombinant CYP, pro-luciferin dealkylation, luminescence, p450-cyp3a4; series mostly up to 57.1 µM; activity, negative = inhibition: at the top concentration
# On the % scale 0 is the no-effect control and ±100 the full control effect.
SMILES,"activity, negative = inhibition",AC50
O=C(Oc1ccc([N+](=O)[O-])cc1)N1CCC(N2CCCCC2)CC1,-28.2% (inactive),–
Cc1ccc(C(=O)C2C(=O)c3ccccc3C2=O)cc1,-18.3% [at 11.4 µM] (inactive),–
CCCCn1c(O)c(C(CC)=Nc2ccc(OC)cc2OC)c(=O)[nH]c1=O,–,7.94 µM (active)
CC(C(=O)c1c[nH]c2ccccc12)N1CCSCC1 (stereo unspecified),-1.61% [at 2.29 µM] (inactive),–
CCN1CCN(Cc2cc(OC)c(OC)cc2[N+](=O)[O-])CC1,inactive,–
Cc1c2cc[n+](CCN3CCCCC3)cc2c(C)c2c1[nH]c1ccc(O)cc12,-14.8% [at 11.4 µM] (inactive),–
NCCc1c[nH]c2ccc(C(N)=O)cc12,inactive,–
Cc1nc2ccccc2cc1C[N+]12CN3CN(CN(C3)C1)C2,-6.46% [at 11.4 µM] (inactive),–
C[C@@H]1[C@@H](C)N1C[C@H](O)Cn1ccnc1[N+](=O)[O-] (stereo partly specified),-14.6% [at 11.4 µM] (inactive),–
CCN(CCCl)Cc1ccccc1Br,-11.1% (inactive),–
O=C1NCN(c2ccccc2)C12CCN(CCCOc1ccc(F)cc1)CC2,18.9% (inactive),–
ClCCNc1nc2ccc(Cl)cc2[nH]1,13.4% (inactive),–
CC(C)c1ccc(C(O)(C(=O)O)c2ccc(C(C)C)cc2)cc1,19.4% [at 11.4 µM] (inactive),–
CCOP(=O)(OCC)C(NC(C)=O)C(Cl)(Cl)Cl (stereo unspecified),-11.2% (inactive),–
CCSCC[C@H](N)C(=O)O,5.54% [at 11.4 µM] (inactive),–
COc1ccc(C[C@H]2c3cc(OC)c(OC)cc3CCN2C)cc1OC,-26.2% [at 25.6 µM] (inactive),–
O=c1[nH]c(=O)n(CCc2ccc(F)cc2)c(O)c1C=NCCCN1CCOCC1,–,11.2 µM (active)
O=C(O)CP(=O)(O)c1ccc(Cl)cc1,8.85% (inactive),–
CC(C)c1ccc2c(c1)c(SC(C)(C)C)c(CC(C)(C)C(=O)O)n2Cc1ccc(Cl)cc1,–,20 µM (active)
CN1CCN(c2ncc3ncc(=O)n(C)c3n2)CC1,0.0574% (inactive),–
Fc1ccc(CCNCc2ccc(Cl)c(Cl)c2)cc1,-18.5% [at 2.29 µM] (inactive),–
NC(=O)CI,–,0.0631 µM (active)
CC[C@@]1(O)C(=O)OCc2c1cc1n(c2=O)Cc2cc3ccccc3nc2-1,–,6.31 µM (active) and inactive

SMILES,"activity, negative = inhibition",AC50
COc1ccc(C[C@@H](N)c2ccc(OC)cc2)cc1,-30.1% [at 11.4 µM] (inactive),–
N#CCCCC[N+]12CN3CN(CN(C3)C1)C2,-1.78% [at 11.4 µM] (inactive),–
N=C(N)n1cc(/C=N\N=C(N)N)cn1,-16.6% [at 11.4 µM] (inactive),–
Cc1ccc(C2(c3ccc(C)c(O)c3C)CCN(C)CC2)c(C)c1O,-1.39% [at 11.4 µM] (inactive),–
c1ccc2c([C@@H]3CCN(CCN4CCOCC4)C3)c[nH]c2c1,-4.68% [at 11.4 µM] (inactive),–
CN1C(=O)CCS(=O)(=O)[C@@H]1c1ccc(Cl)cc1,-19.6% [at 25.6 µM] (inactive),–
Oc1ccc(-c2nc(-c3ccc(F)cc3)c(-c3ccncc3)[nH]2)cc1,–,0.501 µM (active)
Nc1nc(N)c(Cn2ccnc2)c(=O)[nH]1,-3.48% [at 11.4 µM] (inactive),–
Ic1cncc(OC[C@@H]2CCN2)c1,-28.9% (inactive),–
CC12CN3CC(C)(CN(C1)C31CCSCC1)C2=O,-2.74% (inactive),–
Cc1ccccc1-c1nc(CS(=O)CC(=O)N2CCC3(CC2)OCCO3)c(C)o1 (stereo unspecified),18.8% (inactive),–
CCC1(C)CC(=O)NC(=O)C1,-6.38% [at 25.6 µM] (inactive),–
NP(N)(=O)NC(=O)c1ccc(F)cc1,-7.05% (inactive),–
CN1CCC2(CC1)CCN(C(=O)Oc1ccccc1)CC2,-5.53% (inactive),–
O=C1Nc2ccc(I)cc2/C1=C/c1cc(Br)c(O)c(Br)c1,–,5.01 µM (active)
COc1cc(OC)c(/C=C2/C(=O)Nc3ccccc32)c(OC)c1,–,2.51 µM (active)
O=S(=O)(NCCO)c1cc[c]([Sb](=[O])([OH])[OH])cc1,9.57% [at 11.4 µM] (inactive),–
CN1CCc2cc(O)cc3c2[C@H]1Cc1ccc(O)c(O)c1-3,-24% (inactive),–
N[C@@H](CCCP(=O)(O)O)C(=O)O,-6.54% (inactive),–
CN(C)CCC(=O)[C@@]1(O)CC[C@H]2[C@H]3CC=C4C[C@@H](O)CC[C@]4(C)[C@H]3CC[C@]21C,-0.253% [at 11.4 µM] (inactive),–
CCC/C=C(\CCC)C(NP(=O)(c1ccccc1)c1ccccc1)c1ccccc1 (stereo unspecified),–,6.31 µM (active)
C1CCc2nnnn2CC1,-7.33% (inactive),–
NCCc1ccc(O)cc1,-2.1% (inactive),–

SMILES,"activity, negative = inhibition",AC50
O=C1c2ccccc2-c2cc([N+](=O)[O-])c([N+](=O)[O-])cc21,–,0.501 µM (active)
O=C(c1cc2cc3ccc(Cl)cc3nc2o1)N1CCC2(CC1)OCCO2,-25.6% (inactive),–
CNCC/C=C\c1cccnc1,-16.3% (inactive),–
NC(N)=NCCC[C@H](N)C(=O)O,-9.21% (inactive),–
CNCCCc1ccccc1,-2% (inactive),–
Cc1cc(NC(=O)CCC(=O)N2CCC3(CC2)OCCO3)no1,17.2% (inactive),–
CN(C)C=C1C(=O)N(C2CCCCC2)C(=O)N(C2CCCCC2)C1=O,-29.6% (inactive),–
C[C@@H](C(=O)OC1C[C@H]2CC[C@@H](C1)N2C)c1ccc(Br)cc1 (stereo partly specified),-5.24% (inactive),–
O=C(Cn1ncc2ccsc2c1=O)N1CCC2(CC1)OCCO2,-18.2% (inactive),–
COc1ccc2c(c1)CCC1C2CC[C@]2(C)[C@H](NCCCCCCN3C(=O)C=CC3=O)CC[C@@H]12 (stereo partly specified),-6.9% (inactive),–
COc1cc2c(cc1OC)[C@@H]1C(=O)c3ccc4c(c3O[C@@H]1CO2)C=CC(C)(C)O4,–,15.8 µM (active)
C[C@H](OP(=O)(O)O)[C@H](N)C(=O)O,-9.79% [at 11.4 µM] (inactive),–
[N-]=[N+]=CC(=O)CC[C@H](N)C(=O)O,-9.62% [at 11.4 µM] (inactive),–
O=C(O)[C@@H](O)[C@@H](O)[C@@H]1[O][Sb][O][C@@H]1CO,-1.25% [at 11.4 µM] (inactive),–
CCOC(=O)c1ncn2c1CN(C)C(=O)c1cc(F)ccc1-2,-3.59% (inactive),–
C[N+]1([O-])[C@H]2CC[C@H]1CC(OC(=O)[C@@H](CO)c1ccccc1)C2 (stereo partly specified),-2.26% [at 11.4 µM] (inactive),–
O=C1OC(=O)[C@@H]2[C@@H]1[C@@H]1CC[C@H]2O1,7.25% (inactive),–
O=[As](O)(O)c1ccc(NCc2ccccc2)cc1,-8.35% [at 11.4 µM] (inactive),–
COc1cc(CCN)c(OC)c(OC)c1,-5.19% [at 11.4 µM] (inactive),–
COc1ccn(C)c(=O)c1C#N,-6.41% [at 25.6 µM] (inactive),–
CN[C@H](Cc1ccccc1)c1cccc(OC)c1O,-2.26% [at 11.4 µM] (inactive),–
CC(C)C[C@H]1C(=O)N2CCC[C@@H]2[C@@]2(O)O[C@](NC(=O)[C@@H]3C=C4c5cccc6[nH]cc(c56)C[C@@H]4N(C)C3)(C(C)C)C(=O)N12,–,2 µM (active)
O=P(c1ccccc1)(c1ccccc1)N1CC2(CC2)CC(O)(c2ccccc2)C1 (stereo unspecified),1.88% (inactive),–

SMILES,"activity, negative = inhibition",AC50
C[N+]1(C)[C@@H]2CC[C@H]1CC(OC(=O)c1c[nH]c3ccccc13)C2 (stereo partly specified),–,7.94 µM (active)
COC1=C[C@H]2C3=C([C@H]2C1=O)[C@H](NC(C)=O)CCc1cc(OC)c(OC)c(OC)c13,-5.01% [at 25.6 µM] (inactive),–
CN(C)CS/C(N)=N/[C@H](O)C(Cl)(Cl)Cl,-7.61% [at 11.4 µM] (inactive),–
CCN=C=NCCCN(C)C,0.783% [at 11.4 µM] (inactive),–
CCN(CC)c1ccc(/C=C2/C(=O)NC(=O)N(CC3CCCO3)C2=O)cc1 (stereo unspecified),-15.9% (inactive),–
C=C[C@]12CN(C)[C@H]3C1[C@@]1(C(=O)Nc4ccccc41)[C@H]1C[C@H]2[C@H]3CO1,-22.4% [at 25.6 µM] (inactive),–
CC(C)[C@@H](C)/C=C\[C@@H](C)[C@@H]1CC[C@H]2C3=CC=C4C[C@@H](O)CC[C@]4(C)[C@H]3CC[C@]21C,10.4% [at 11.4 µM] (inactive),–
CNCCc1ccc(O)c(O)c1,-18.3% (inactive),–
CC(C)[C@]1(O)[C@@H](OC(=O)c2ccc[nH]2)[C@]2(O)[C@@]3(C)C[C@@]4(O)O[C@@]5([C@H](O)[C@@H](C)CC[C@]35O)[C@]2(O)[C@]41C,-24.6% [at 11.4 µM] (inactive),–
Cc1ccc2c(c1)C1CN(C)CCC1N2C(=O)Nc1cccc(Cl)c1 (stereo unspecified),-26.5% (inactive),–
CC[C@H](C(=O)[C@H](C)[C@H](O)[C@H](C)CCc1ccc(C)c(O)c1C(=O)O)[C@H]1O[C@](CC)([C@@H]2CC[C@@](O)(CC)[C@H](C)O2)C[C@H]1C,–,7.94 µM (active)
OC(Cn1c2ccccc2c2ccccc21)C[n+]1ccccc1 (stereo unspecified),-1.96% [at 2.29 µM] (inactive),–
CC(C)CNC(=S)NC1CC2CCCC(C1)N2Cc1ccco1 (stereo unspecified),2.91% [at 2.29 µM] (inactive),–
CCCN1CCC[C@@H]2Cc3nc(N)ncc3C[C@H]21,-16.7% (inactive),–
O=S1(=O)N(CCN2CC=C(c3c[nH]c4cc(F)ccc34)CC2)c2cccc3c2N1CCC3,–,5.01 µM (active)
O=P(O)(O)C(Cl)(Cl)P(=O)(O)O,7.29% (inactive),–
C[C@@]12CC[C@H](O)C[C@@H]1CC[C@H]1[C@H]2CC[C@@]2(C)[C@@H](C3=CC(=O)OC3)CC[C@]12O,–,3.16 µM (active)
CN1C2C=C3C(C#N)=C(N)C(C#N)(C#N)[C@H](c4c(F)cccc4F)[C@H]3C1CC2 (stereo partly specified),–,4.47 µM (active)
O=C(O)/C=C(\CC(=O)O)C(=O)O,-2.52% [at 11.4 µM] (inactive),–
CN1CCN(c2cc(N3CCCC3)c([N+](=O)[O-])cc2F)CC1,-9.54% (inactive),–
CC(=O)OCC1=C(C(=O)[O-])N2C(=O)[C@@H](NC(=O)CCC[C@@H](N)C(=O)[O-])[C@@H]2SC1.[Zn+2],2.83% (inactive),–
CCC1C(=O)OCC1Cc1cncn1C (stereo unspecified),–,15.8 µM (active)
